According to PubChem BioAssay AID1578 (Sanford-Burnham Center for Chemical Genomics, 2009):
About 3,000 (1%) of roughly 290,000 compounds were called active. Rule as the data show it: active = inhibition mostly above about 36% (no sharp cut-off); inactive = mostly below about 34%. The full list was thinned out, with actives kept by preference.

Test: NOD1 signaling inhibitors, primary screen, cell-based, luminescence, uHTS (AID 1578);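 also: HEK-293T reporter cells stimulated with the NOD1 agonist gamma-tri-DAP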
Conditions: NOD1-driven NF-kB luciferase reporter cells, at 4 µM, stronger effect = higher value

Compound	inhibition
O=C(NCCc1c[nH]c2ccccc12)c1ccc([N+](=O)[O-])cc1	-37.7% (inactive)
CCOC(=O)CC1C(=O)NCCN1c1nc2ccc(C)cn2c(=O)c1/C=C1\SC(=S)N(CC(C)C)C1=O (centres undefined)	3.2% (inactive)
CCN(CC)S(=O)(=O)c1ccc(-c2ccc(S(=O)(=O)N(CC)CC)cc2)cc1	39.7% (inactive)
O=c1c2sc3nc(N4CCOCC4)c4c(c3c2ncn1CCc1ccccc1)CCCC4	45.8% (inactive)
CC(=O)c1sc(N/N=C\c2cccc(Br)c2)nc1C	3.9% (inactive)
CCCn1c(SCC(=O)Nc2nnc(C(C)C)s2)nc2c1c(=O)n(C)c(=O)n2C	34% (inactive)
COc1ccc(-n2nnnc2SCC(=O)Nc2nc3c(s2)CCCC3)cc1	43.4% (inactive)
CN1C/C(=C/c2ccsc2)C(=O)/C(=C/c2ccsc2)C1	-44.5% (inactive)
N#CC(C#N)=C(Nc1ccccc1)c1ccccc1	32.8% (active)
O=C(C/C=N\OCc1ccc(Cl)cc1Cl)Nc1ccccc1	-17% (inactive)
O=C(NCc1cccnc1)C1CCCN(S(=O)(=O)c2cccc3nsnc23)C1 (centres undefined)	-7.8% (inactive)
O=C(COC(=O)COc1ccccc1[N+](=O)[O-])Nc1ccccc1Br	9.3% (inactive)
CCn1c(=O)c(C(C)=O)c(O)c2ccccc21	-17% (inactive)
CCOC(=O)c1ccccc1NC(=O)CSc1ccc(-c2ccccn2)nn1	-59.6% (inactive)
O=C(CN1CCCC1)Nc1nnc(-c2cccs2)s1	74.9% (active)
CCN(C(=O)Cn1c(=O)oc2ccccc21)c1cccc(C)c1	2.1% (inactive)
COc1ccc(CNCc2cccc(Oc3ccccc3)c2)cc1	65.8% (active)
CCC(=O)NC(c1cccs1)c1cc(Cl)c2cccnc2c1O (centres undefined)	32.2% (inactive)
O=[N+]([O-])c1ccc(NCc2ccc3c(c2)OCO3)cc1	88.5% (active)
O=C(O)c1ccc(-c2nc3scc(-c4ccccc4)c3c(=O)[nH]2)cc1	-3.4% (inactive)
CC[n+]1c(/C=C/c2ccc(OC)c(OC)c2)ccc2ccccc21	-81.5% (inactive)
CC(=O)Nc1ccc(NC(=O)COC(=O)/C(=C/c2ccccc2)n2nnnc2C)cc1	-15.3% (inactive)
CNc1ccccc1C(C)(C)c1cc(-c2cccc([N+](=O)[O-])c2)no1	-54.1% (inactive)
Cc1cc2c(c(=O)n1Cc1cccnc1)C(c1cccs1)C(C#N)=C(N)O2 (centres undefined)	7% (inactive)

Compound	inhibition
COc1ccc(OC)c(-c2csc(NC(=O)C3=NN(c4ccccc4)C(=O)CC3)n2)c1	-27.4% (inactive)
C=CCN(CC=C)C(=O)c1cccc(OC2CCN(S(=O)(=O)N(C)C)CC2)c1	8.4% (inactive)
O=C(NCCCN1CCCC1)[C@H](CSCc1ccccc1)N1Cc2ccccc2C1=O	-6.7% (inactive)
Oc1c(Br)cc(Br)c(/C=N/n2c(-c3ccccc3)n[nH]c2=S)c1Br	63.3% (active)
Cc1ccc(S(=O)(=O)NC(C)(C)CSc2nnc(N)s2)cc1	-25.5% (inactive)
Fc1ccccc1NC(=S)NCCc1ccccc1	11.7% (inactive)
Cc1cc(C(F)(F)F)nn1CC(=O)NCc1ccco1	-18% (inactive)
COc1ccc(CCNC(=O)C2CC(=O)N(C3CCCCCCC3)C2)cc1OC (centres undefined)	-23.8% (inactive)
CNc1cc(C)nc(N2CCOCC2)n1	-5.2% (inactive)
O=S(=O)(Nc1nc2ccccc2[nH]1)c1ccc2ccccc2c1	56.9% (inactive)
O=C(O)c1cccc(NC(=O)c2cc(NC(=O)c3ccccc3)cc(NC(=O)c3ccccc3)c2)c1	12.6% (inactive)
CC(=O)Oc1cc(OC(C)=O)c2c(=O)c(-c3ccc4c(c3)OCCCO4)c(C)oc2c1	-3% (inactive)
O=C(Cc1ccccc1)NCc1ccc(-n2cccc2)cc1	48.6% (active)
CCOc1cccc(-c2nnc3sc(C4CCCCC4)nn23)c1	66.8% (active)
O=C(N/N=C/c1ccc(O)cc1)c1ccc(NC(=O)c2ccccc2Br)cc1	-3.3% (inactive)
CC1C(=NO)C(C)C(c2ccc(N(C)C)cc2)NC1c1ccc(N(C)C)cc1 (centres undefined)	4% (inactive)
CCOc1cccc(-c2nnc3sc(-c4ccc(C)cc4)nn23)c1	-0.8% (inactive)
C=CCC(c1ccccc1F)N(CCN1CCOCC1)C(=O)Nc1cccc(Cl)c1 (centres undefined)	7.7% (inactive)
Cc1cc(C)c2nc(NC(=O)c3ccc([N+](=O)[O-])o3)sc2c1	37.8% (inactive)
CCCCNC(=S)N(C)/N=C/c1c(F)cccc1F	-5.6% (inactive)
Cc1cc(C)c2nc3nc(C)c(C)cc3c(N)c2c1	-27.3% (inactive)
Cc1cc(C)nc(NS(=O)(=O)c2ccc(NC(=O)c3ccc4c(c3)OCCO4)cc2)n1	-42.8% (inactive)
COCCOC(=O)C1=C(C)NC(=S)NC1/C=C/c1ccccc1 (centres undefined)	-9.4% (inactive)
Nc1nc(-c2ccccc2)c(N=Nc2cccc3ccccc23)s1	-6.2% (inactive)

Compound	inhibition
O=C(CC1COc2ccccc2O1)Nc1ccccn1 (centres undefined)	-29.1% (inactive)
COc1ccc(C(=O)N(C)Cc2ccccc2)cc1Br	-39.1% (inactive)
CC(=O)c1cc2c(cc1NC(=O)CCC1CCCC1)OCO2	71.2% (active)
CCCCCCNC(=O)CCc1nc2cccnc2n1Cc1ccc(OC)cc1	-10.4% (inactive)
CCOC(=O)N1CCN(C(=O)C2CCC(=O)N2C(C)C)CC1 (centres undefined)	3.6% (inactive)
Cc1sc2ncnc(N3CCC(C(=O)NNC(=O)c4ccccc4Cl)CC3)c2c1C	5.2% (inactive)
O=c1[nH][nH]c(C(F)(F)F)c1C=NCc1cccc(Cl)c1	-0.4% (inactive)
COc1ccc(CCNC(=O)c2nnn(CC(=O)Nc3ccc(C)cc3C)c2N)cc1OC	-14.4% (inactive)
O=Cc1cc(CCC(=O)O)ccc1O	63% (active)
CCc1nc(Nc2ccc(N3CCN(C(C)=O)CC3)cc2)c2oc3ccccc3c2n1	7.6% (inactive)
COc1cc(OC)cc(-c2nnc(Nc3nc4c(F)cccc4s3)o2)c1	21% (inactive)
COc1ccc(C(=O)Nn2c(SCC(=O)NCc3ccccc3)nc3ccccc3c2=O)cc1	18.4% (inactive)
CCCc1nc2c([nH]1)c(=O)n(C)c(=O)n2C	-7.1% (inactive)
Cc1[nH][nH]c(=O)c1C(c1c(C)[nH][nH]c1=O)c1cn(Cc2cccc3ccccc23)c2ccccc12	10.6% (inactive)
Cc1nc2cc(NC(=O)Nc3ccccc3Cl)ccc2n1C	53% (active)
O=C(N/N=C/c1cccc(OC(=O)c2cccc(Br)c2)c1)c1ccncc1	-35% (inactive)
CN1CCN(C(=O)/C(=C/c2ccccc2F)NC(=O)c2ccccc2)CC1	-17.7% (inactive)
O=Cc1ccc(N2CCCC2)c([N+](=O)[O-])c1	-40.9% (inactive)
COc1ccc(CNC(=O)CCC(=O)N2CC(C)Oc3ccccc32)cc1 (centres undefined)	-16.3% (inactive)
CC(=O)Nc1nnc(CSCc2ccccc2F)s1	-5.5% (inactive)
COc1ccc(N2CCN(C(CNC(=O)C(=O)NCc3ccc4c(c3)OCO4)c3ccco3)CC2)cc1 (centres undefined)	-7.2% (inactive)
CN1/C(=C/c2cccc[n+]2C)Sc2ccccc21	-2.3% (inactive)
O=C(Cc1ccc(F)cc1)NCCc1cnc[nH]1	-7.3% (inactive)
COc1ccc2c(c1)c1nc3n(c(=O)c1n2CC(=O)Nc1cc(C)[nH]n1)CCS3	63.4% (active)

Compound	inhibition
Cc1cccc(C)c1NC(=O)CCCSc1nnnn1C	-22.8% (inactive)
CCCN(CC(=O)Nc1ccc(C(N)=O)cc1)CC(=O)Nc1ccc(Cl)cc1Cl	-30.3% (inactive)
COc1cccc(/C=N/Nc2ccc(C(=O)O)cc2)c1O	104% (active)
O=C(c1ccco1)N1CCN(C(=O)c2cc3c(s2)-c2ccccc2OC3)CC1	-13% (inactive)
O=C(N/N=C/c1cn(-c2cccs2)nc1-c1ccccc1)c1ccccc1Br	-30.5% (inactive)
COc1ccc(N(C(=O)c2ccco2)C(C(=O)NC2CCCC2)c2cccs2)cc1OC (centres undefined)	2.7% (inactive)
O=C(NCCN1C(=O)S/C(=C\c2ccc(Cl)cc2)C1=O)c1ccc(F)c(S(=O)(=O)N2CCOCC2)c1	-0.6% (inactive)
Cc1c(C(=O)NN2CCOCC2)oc2c1ccc1ccccc12	-35.1% (inactive)
c1cn(CCCNc2ncnc3sc4c(c23)CCC4)cn1	29.2% (inactive)
COc1cccc(C(=O)N2CCN(C(=O)C3CC3)CC2)c1	-26.7% (inactive)
CN(C)C=NC(=O)c1cc(C(=O)c2ccc(Cl)cc2)c[nH]1	38.4% (inactive)
COc1cc(SC)ccc1C(=O)OC1CCOC1=O (centres undefined)	7.7% (inactive)
CC1CCC(C(C)C)C(OCC(O)CN2CCCC(C)C2)C1 (centres undefined)	-44.4% (inactive)
[S-]C(=Nc1ccc(Cl)cc1)N[n+]1ccccc1	104% (active)
COc1cc2ncnc(NCc3ccco3)c2cc1OC	-1.4% (inactive)
Cc1nc(SCC(=O)N2CCN(c3ccccc3)CC2)c2oc3ccccc3c2n1	33.4% (inactive)
COc1ncnc2c1oc1nc(C(C)C)c3c(c12)CC(C)(C)OC3	-12.3% (inactive)
CN1C(CC(=O)Nc2ccc(Cl)cc2Cl)c2ccccc2CC1(C)C (centres undefined)	2.4% (inactive)
Cc1ccc2c(=O)cc(C(=O)NC3CCS(=O)(=O)C3)oc2c1 (centres undefined)	-12% (inactive)
COc1ccccc1N1CCN(C(=O)CSc2nc3ccccc3nc2N2CCC(C)CC2)CC1	58.1% (active)
COCCSc1nnc(NC(=O)Cc2ccc(OC)cc2)s1	-20.4% (inactive)
COc1ccc(-c2nc(CN3CCC(C(=O)N4CCOCC4)CC3)c(C)o2)cc1OC	-6.6% (inactive)
